Results from PubChem BioAssay (NCATS).
Inconclusive results are not listed. Values without a mark were called inactive. Active and inactive are the calls of the source. Calls follow the shape of the dose curve; as a rule, active = well fitted inhibition curve with a large enough effect; inconclusive = small, poorly fitted or top-dose-only effect; inactive = flat fitted curve, though single readings scatter.

Target: Calcium and integrin-binding protein 1 (Homo sapiens) (UniProt Q99828)
Assay: Primary qHTS for Identification of Calcium Integrin Binding Protein 1 (CIB1) Competitor (AID 1508620); also: top concentration of the series differs between compounds
Settings: CIB1-GST / FITC-alphaIIb peptide fluorescence polarization; series mostly up to 114 µM; activity change, negative = inhibition: at the top concentration
How it was run: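 Fluorescence polarization competition: GST-tagged CIB1 (1 uM final) preincubated with compound 15 min at room temperature, then FITC-labelled alphaIIb peptide (100 nM final) added. After 15 min at room temperature, polarization read at Ex 480/Em 540.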
% is scaled to controls: 0 for no effect and ±100 for the full control effect.

Chain of Calcium and integrin-binding protein 1 (Homo sapiens) (Q99828 whole entry, looked up): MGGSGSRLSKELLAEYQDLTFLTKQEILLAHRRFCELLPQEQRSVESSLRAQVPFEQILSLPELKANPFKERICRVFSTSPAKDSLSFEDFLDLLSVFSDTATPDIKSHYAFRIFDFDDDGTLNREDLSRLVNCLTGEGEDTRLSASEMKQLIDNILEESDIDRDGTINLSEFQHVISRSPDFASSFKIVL

Row | SMILES | activity change, negative = inhibition | Potency
1 | C[C@H](CCC(=O)O)[C@H]1CC[C@H]2[C@@H]3C(=O)C[C@@H]4CC(=O)CC[C@]4(C)[C@H]3CC(=O)[C@]12C | 2.26% | –
2 | CC(=O)CC(c1ccc([N+](=O)[O-])cc1)c1c(O)c2ccccc2oc1=O (stereo unspecified) | -8.78% | –
3 | CCCCC1=NC2(CCCC2)C(=O)N1Cc1ccc(-c2ccccc2-c2nn[nH]n2)cc1 | 1.23% | –
4 | C[C@]12C=CC(=O)C=C1CC[C@@H]1[C@@H]2[C@@H](O)C[C@@]2(C)[C@H]1CC[C@]2(O)C(=O)CO | -0.0971% | –
5 | CCCN1CCCC[C@H]1C(=O)Nc1c(C)cccc1C | -3.69% | –
6 | O=C(Nc1ccc(Cl)c(Cl)c1)C1CC1 | -1.24% | –
7 | CC(=O)OCC(=O)[C@@]12OC(C)(C)O[C@@H]1C[C@H]1[C@@H]3C[C@H](F)C4=CC(=O)C=C[C@]4(C)[C@@]3(F)[C@@H](O)C[C@@]12C | -1.54% | –
8 | COc1cc2c(cc1OC)C(=O)C(CC1CCN(Cc3ccccc3)CC1)C2 (stereo unspecified) | -0.232% | –
9 | C#C[C@]1(O)CC[C@H]2[C@@H]3CCC4=CC(=O)CC[C@@H]4[C@H]3CC[C@@]21C | 6.02% | –
10 | Cc1cc2c(cc1CC(=O)c1sccc1S(=O)(=O)Nc1onc(C)c1Cl)OCO2 | – | inactive
11 | Cc1ccc(C(=O)C(C)CN2CCCCC2)cc1 (stereo unspecified) | – | inactive
12 | N[C@@H](CCC(=O)N[C@@H](CS)C(=O)NCC(=O)O)C(=O)O | -6.04% [at 57.7 µM] | –
13 | CCN(CC)C(=O)N1CCN(C)CC1 | -0.469% | –
14 | c1ccc(CNCCNCc2ccccc2)cc1 | 2.36% | –
15 | CC1(C)O[C@@H]2C[C@H]3[C@@H]4C[C@H](F)C5=CC(=O)C=C[C@]5(C)[C@H]4[C@@H](O)C[C@]3(C)[C@]2(C(=O)CO)O1 | 6.16% | –
16 | CC(=O)OCC(=O)[C@@]1(OC(C)=O)[C@@H](C)C[C@H]2[C@@H]3C[C@H](F)C4=CC(=O)C=C[C@]4(C)[C@@]3(F)[C@@H](O)C[C@@]21C | 6.16% | –
17 | CN=C(NC#N)NCCSCc1csc(N=C(N)N)n1 | 4.56% | –
18 | C=C1C[C@H]2[C@@H]3C=C(C)C4=CC(=O)CC[C@]4(C)[C@H]3CC[C@]2(C)[C@@]1(OC(C)=O)C(C)=O | 7.88% | –

Row | SMILES | activity change, negative = inhibition | Potency
19 | COC(=O)CCc1ccc(OCC(O)CNC(C)C)cc1 (stereo unspecified) | – | inactive
20 | Cc1cc(=O)n(-c2ccccc2)n1C | -3.34% | –
21 | CC(C)(Oc1ccc(Cl)cc1)C(=O)O | 4.83% | –
22 | Cc1c(F)c(N2CCNC(C)C2)cc2c1c(=O)c(C(=O)O)cn2C1CC1 (stereo unspecified) | -4.62% | –
23 | C=CCc1ccc(O)c(OC)c1 | -4.11% | –
24 | Nc1ccn([C@@H]2O[C@H](CO)[C@@H](O)C2(F)F)c(=O)n1 | – | inactive
25 | CC1(C)O[C@@H]2[C@@H](CO[C@@]3(COS(N)(=O)=O)OC(C)(C)O[C@@H]23)O1 | 7.35% | –
26 | O=C(O)CNC(=O)c1ccccc1 | 0.255% | –
27 | Cc1c(C(N)=O)cc([N+](=O)[O-])cc1[N+](=O)[O-] | -10.5% | –
28 | CCC(C(=O)OCCN(CC)CC)c1ccccc1 (stereo unspecified) | -2.37% | –
29 | CCCCN1CCCC1C(=O)Nc1c(C)cc(C)cc1C (stereo unspecified) | 16.5% | –
30 | CCCCC(=O)O[C@]1(C(=O)CO)CC[C@H]2[C@@H]3CCC4=CC(=O)CC[C@]4(C)[C@H]3[C@@H](O)C[C@@]21C | -2.91% | –
31 | CCn1cc(C(=O)O)c(=O)c2cnc(N3CCCC3)nc21 | 2.6% [at 30.2 µM] | –
32 | N[C@H](Cc1c[nH]c2ccccc12)C(=O)O | -2.18% | –
33 | Nc1ccc(C(=O)O)cc1 | 3.98% | –
34 | Cc1c(C(C)C)c(=O)n(-c2ccccc2)n1C | 1.39% | –
35 | COc1c2occc2c(OC)c2c(=O)cc(C)oc12 | -4.16% | –
36 | CN(C)CCCOc1nn(Cc2ccccc2)c2ccccc12 | – | inactive
